Sampled rows, rich in hits. Any-hit rate of the full collection: about 3.4%.
TROY NFkB inh: inhibitors of TROY-dependent NF-kB signaling; Q293 LMP1-TROYcd NF-kB luciferase reporter, 4 h; inhibition, % at 10 µM; actives 0.98% (n = 360,000); AID 1347056;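 active = compounds whose plate-normalised and pattern-corrected inhibition of the luciferase reporter signal at the single screening dose is 50% or more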
LMP1 NFkB inh: reduces LMP1-driven NF-kappaB luciferase signal; actives 0.69% (n = 350,000); inhibition, % at 12.5 µM; LMP1-induced NF-kappaB luciferase reporter cells, luminescence; in the data active = inhibition above about 41%; inconclusive = no clear call, values can overlap the other calls
HIF-2a inh: HIF-2a inhibition | actives 0.72% (n = 360,000) | 786-0 RCC cells HIF-2a reporter, luciferase luminescence, overnight | inhibition, % at 18.8 µM | AID 624352;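 active = inhibition of the luminescence signal of 40% or more relative to plate controls, in a single-dose primary screen at 18.75 µM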
MITF TRPM1 inh: MITF TRPM1 promoter inhibition in SK-MEL-5 cells. inhibition, % at 12.5 µM. actives 0.83% (n = 330,000). SK-MEL-5 TRPM1 promoter luciferase, 24 h. AID 488899;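 active = mean inhibition across replicates of 60% or more, whatever share of single replicates reaches that level; inconclusive = some that reach 60%, reason not given; inactive = mean inhibition across replicates below 60%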
TWEAK-Fn14 inh: inhibitors of TWEAK-Fn14 interaction signaling. TWEAK-stimulated Fn14 reporter cells, luciferase luminescence, 8 h. inhibition, % at 10 µM. actives 2% (n = 360,000). AID 1159606; in the data active = inhibition above about 50%
Shn3 inh set2: inhibitors of Schnurri-3 3'UTR reporter in osteoblasts; Clone20 osteoblast Shn3 3'UTR firefly luciferase, 24 h; inhibition, % at 12.5 µM; actives 0.52% (n = 360,000);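 active = mean inhibition of at least 75% with every replicate also reaching 75%; inconclusive = mean inhibition at least 75% but some replicate below; inactive = mean inhibition below 75%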
A number is an active result; ! = not active in a repeat.

Results for COC(=O)c1ccc(/C=C2/SC(=S)N(CCCC(=O)Nc3ccc(O)cc3)C2=O)cc1 ?
TROY NFkB inh: inactive; LMP1 NFkB inh: inactive; HIF-2a inh: 58; MITF TRPM1 inh: inactive; TWEAK-Fn14 inh: inactive; Shn3 inh set2: inactive

Results for CCN(CC)Cc1cc(Nc2ccnc3cc(Cl)ccc23)ccc1O ?
TROY NFkB inh: inactive; LMP1 NFkB inh: 57.1!; HIF-2a inh: inactive; MITF TRPM1 inh: inactive; TWEAK-Fn14 inh: inactive; Shn3 inh set2: inactive

How did COc1cccc(NC(=O)CCc2nc(-c3ccccc3F)no2)c1 do in these assays?
TROY NFkB inh: inactive; LMP1 NFkB inh: inactive; HIF-2a inh: inactive; MITF TRPM1 inh: inactive; TWEAK-Fn14 inh: inactive; Shn3 inh set2: inactive

Results for CCCCN(C)CCNC(=O)c1cc(-c2cccnc2)nc2ccc(S(=O)(=O)N3CCC(C)CC3)cc12 ?
TROY NFkB inh: inactive; LMP1 NFkB inh: inactive; HIF-2a inh: inactive; MITF TRPM1 inh: inactive; TWEAK-Fn14 inh: inactive; Shn3 inh set2: inactive

What do the screens show for `O=C(NCC1CCCO1)c1cc2c([nH]c3ccccc32)c(-c2cccc(Cl)c2)n1` (stereo not drawn)?
TROY NFkB inh: inactive; LMP1 NFkB inh: inactive; HIF-2a inh: inactive; TWEAK-Fn14 inh: 56.1; Shn3 inh set2: inactive

What do the screens show for `Cc1ccc(CSc2nccc(-c3c(C)nc4ccccn34)n2)cc1`?
TROY NFkB inh: inactive; HIF-2a inh: inactive; TWEAK-Fn14 inh: 57.0; Shn3 inh set2: inactive

Results for CC(C)c1ccc(C2c3[nH]c4ccccc4c3C[C@H]3C(=O)N(c4ccccc4C(=O)N4CCC[C@H]4C(=O)O)C(=O)N23)cc1 (stereo partly drawn) ?
TROY NFkB inh: 66.7; LMP1 NFkB inh: inactive; HIF-2a inh: inactive; MITF TRPM1 inh: inactive; TWEAK-Fn14 inh: inactive; Shn3 inh set2: inactive

What do the screens show for `CCc1ccc(/C=N/NC(=O)c2ccccn2)cc1`?
TROY NFkB inh: inactive; LMP1 NFkB inh: 49; HIF-2a inh: inactive; MITF TRPM1 inh: inactive; TWEAK-Fn14 inh: 86

How did O=C(O)c1ccc(N/N=C/c2ccnc3ccccc23)cc1 do in these assays?
TROY NFkB inh: inactive; LMP1 NFkB inh: inactive; HIF-2a inh: inactive; MITF TRPM1 inh: inactive; TWEAK-Fn14 inh: inactive; Shn3 inh set2: inactive

Results for COc1cc(/C=C2\SC(=O)N(Cc3ccc(Cl)cc3)C2=O)cc([N+](=O)[O-])c1O ?
TROY NFkB inh: 55.0; LMP1 NFkB inh: inactive; HIF-2a inh: inactive; MITF TRPM1 inh: inactive; TWEAK-Fn14 inh: 55.7; Shn3 inh set2: inactive

How did CCOC(=O)COc1ccccc1/C=C\[N+](=O)[O-] do in these assays?
TROY NFkB inh: 86.6; LMP1 NFkB inh: inactive; HIF-2a inh: 92.0; MITF TRPM1 inh: 97.4; TWEAK-Fn14 inh: 103.7; Shn3 inh set2: 96.7

What do the screens show for `Oc1ccc(/C=N/Nc2nc(-c3ccc(Cl)cc3)cc(C(F)(F)F)n2)cc1`?
TROY NFkB inh: inactive; LMP1 NFkB inh: inactive; HIF-2a inh: inactive; MITF TRPM1 inh: inactive; TWEAK-Fn14 inh: 79; Shn3 inh set2: inactive

Results for COc1cccc(C(=O)N(C)Cc2c(C)nn(C3CCS(=O)(=O)C3)c2C)c1 (stereo not drawn) ?
TROY NFkB inh: inactive; LMP1 NFkB inh: inactive; HIF-2a inh: inactive; MITF TRPM1 inh: inactive; TWEAK-Fn14 inh: inactive; Shn3 inh set2: inactive

How did NC(=O)c1ncn([C@@H]2O[C@H](CO)[C@@H](O)[C@H]2O)n1 do in these assays?
TROY NFkB inh: inactive; LMP1 NFkB inh: 63; HIF-2a inh: inactive; MITF TRPM1 inh: inactive; TWEAK-Fn14 inh: inactive; Shn3 inh set2: inactive

How did N#Cc1c(N)nc2c(c1N)CC(COc1ccccc1)O2 (stereo not drawn) do in these assays?
TROY NFkB inh: inactive; LMP1 NFkB inh: inactive; HIF-2a inh: inactive; MITF TRPM1 inh: inactive; TWEAK-Fn14 inh: inactive; Shn3 inh set2: inactive

What do the screens show for `CC(=O)Nc1ccc(NC(=O)C2CC(=O)N(Cc3ccco3)C2)cc1` (stereo not drawn)?
TROY NFkB inh: inactive; LMP1 NFkB inh: inactive; HIF-2a inh: inactive; MITF TRPM1 inh: inactive; TWEAK-Fn14 inh: inactive; Shn3 inh set2: inactive

Results for COc1ccc(N2CCN(C(=O)c3cc(-c4ccc(F)cc4)[nH]c3C)CC2)cc1 ?
TROY NFkB inh: inactive; LMP1 NFkB inh: inactive; HIF-2a inh: inactive; MITF TRPM1 inh: inactive; TWEAK-Fn14 inh: inactive; Shn3 inh set2: inactive

How did CC(C)c1nc(Cl)c(C#N)c2c1CCCC2 do in these assays?
TROY NFkB inh: inactive; LMP1 NFkB inh: inactive; HIF-2a inh: inactive; MITF TRPM1 inh: inactive; TWEAK-Fn14 inh: 52; Shn3 inh set2: inactive

Results for CCCCCCC(=O)N(O)C1CC(=O)N(c2ccc(Br)cc2)C1=O (stereo not drawn) ?
TROY NFkB inh: inactive; LMP1 NFkB inh: 43; HIF-2a inh: inactive; MITF TRPM1 inh: inactive; TWEAK-Fn14 inh: inactive; Shn3 inh set2: inactive

What do the screens show for `CNC(=O)CSc1nc2cc(S(=O)(=O)Nc3ccccc3OC)ccc2o1`?
TROY NFkB inh: inactive; LMP1 NFkB inh: inactive; HIF-2a inh: inactive; MITF TRPM1 inh: inactive; TWEAK-Fn14 inh: inactive; Shn3 inh set2: inactive

How did O=c1cc(/C=C/c2ccccc2)oc2c1ccc1ccccc12 do in these assays?
TROY NFkB inh: inactive; LMP1 NFkB inh: inactive; HIF-2a inh: inactive; MITF TRPM1 inh: inactive; TWEAK-Fn14 inh: 64; Shn3 inh set2: inactive

How did COc1ccc(-c2[nH]ncc2/C=N\NC(=O)c2cccs2)cc1OC do in these assays?
TROY NFkB inh: inactive; LMP1 NFkB inh: inactive; HIF-2a inh: inactive; MITF TRPM1 inh: inactive; TWEAK-Fn14 inh: inactive; Shn3 inh set2: inactive

Results for CCCNC(=O)N1C[C@H](O)COC[C@@H]2O[C@@H](CC(=O)NCCCN3CCOCC3)CC[C@H]21 ?
HIF-2a inh: inactive

How did CC(C)NC(=O)CSc1ccccc1C(=O)NNC(=O)Cn1ccc(C(F)(F)F)n1 do in these assays?
TROY NFkB inh: inactive; LMP1 NFkB inh: inactive; HIF-2a inh: inactive; MITF TRPM1 inh: inactive; TWEAK-Fn14 inh: inactive; Shn3 inh set2: inactive

How did CCc1nnc(NC(=O)c2ccncc2)s1 do in these assays?
TROY NFkB inh: inactive; LMP1 NFkB inh: inactive; HIF-2a inh: inactive; MITF TRPM1 inh: inactive; TWEAK-Fn14 inh: inactive; Shn3 inh set2: inactive

How did c1ccc(-c2cc3nc(NCC4CC4)nc(NCC4CCCCC4)c3s2)cc1 do in these assays?
TROY NFkB inh: inactive; HIF-2a inh: inactive; TWEAK-Fn14 inh: 56; Shn3 inh set2: 88

Results for Oc1c(C(c2cccs2)N2CCN(c3ccccc3)CC2)sc2ncnn12 (stereo not drawn) ?
TROY NFkB inh: inactive; LMP1 NFkB inh: inactive; HIF-2a inh: inactive; MITF TRPM1 inh: inactive; TWEAK-Fn14 inh: inactive; Shn3 inh set2: inactive

How did COc1ccc2c(=O)c(-c3ccc4c(c3)OCO4)coc2c1 do in these assays?
TROY NFkB inh: inactive; LMP1 NFkB inh: inactive; HIF-2a inh: inactive; MITF TRPM1 inh: inactive; TWEAK-Fn14 inh: 69.8; Shn3 inh set2: inactive
